# Screens (PubChem BioAssay)
# GALK inhibitor = qHTS Assay for Inhibitors of Human Galactokinase (GALK) | P51570 | Purified GALK, Kinase-Glo residual ATP luminescence | Potency, µM (titrated, usually from 57.5 µM), for inactives: at the top dose activity change, negative = inhibition, most hits filed as inhibitors | 270,000 tested, 0.007% active
# Target sequence (P51570 whole entry, looked up): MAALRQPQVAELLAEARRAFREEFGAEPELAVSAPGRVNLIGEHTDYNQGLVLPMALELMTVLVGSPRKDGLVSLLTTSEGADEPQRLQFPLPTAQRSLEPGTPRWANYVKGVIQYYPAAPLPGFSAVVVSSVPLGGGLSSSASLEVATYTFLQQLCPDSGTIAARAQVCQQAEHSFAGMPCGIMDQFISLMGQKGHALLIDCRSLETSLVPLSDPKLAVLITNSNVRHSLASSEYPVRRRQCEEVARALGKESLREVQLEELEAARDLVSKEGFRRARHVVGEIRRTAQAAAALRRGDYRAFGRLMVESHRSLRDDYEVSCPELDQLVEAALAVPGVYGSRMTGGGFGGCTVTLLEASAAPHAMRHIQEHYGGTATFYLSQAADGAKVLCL
#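 GALK at 5 nM final was combined with compound, 35 uM ATP and 100 uM galactose in HEPES pH8.0 with MgCl2 and DTT. The reaction ran one hour at room temperature before luminescent ATP detection.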
# NPSR antagonist = qHTS Assay for Antagonists of the Neuropeptide S Receptor: cAMP Signal Transduction | CHO-NPSR cells, cAMP TR-FRET, antagonist mode | Potency, µM (titrated, usually from 38.3 µM), inactives show top-dose activity change, negative = inhibition, most hits filed as inhibitors | 220,000 tested, 1% active | AID 1461, 2008; also: nearly all actives have a fitted effect of over 50% in size
# TrxR1 substrate = qHTS Assay for Substrates of Mammalian Selenoprotein Thioredoxin Reductase 1 (TrxR1): qHTS. purified TrxR1 substrate turnover, NADPH consumption readout. Potency, µM (titrated, usually from 114 µM), without a hit: top-dose activity change, negative = substrate turnover. 390,000 tested, 0.01% active; also: nearly all actives have a fitted effect of over 50% in size
#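 Rat TrxR1, dispensed at 90 nM, was prereduced with 400 uM NADPH (final) for 5 min at ~22 deg C, then incubated with compound 15 min before 400 uM selenite. A first-read NADPH fluorescence drop versus no-compound background flagged substrates.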
# TrxR1 inh = qHTS Assay for Inhibitors of Mammalian Selenoprotein Thioredoxin Reductase 1 (TrxR1): qHTS; recombinant rTrxR1, NADPH fluorescence consumption, selenite substrate; Potency, µM (top dose mostly 114 µM), for inactives: at the highest dose activity change, negative = inhibition, hits mostly inhibitors; 390,000 tested, 1% active; also: nearly all actives have a fitted effect of over 65% in size
#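 Rat TrxR1 (90 nM in the dispensed reagent) was pre-reduced with 400 uM NADPH for 5 min at room temperature, then incubated with compound for 15 min. After 400 uM selenite was added, NADPH fluorescence (Ex 340/Em 450 nm) was followed for 8 min.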
# * = called active by the depositor; ? = inconclusive; / = no result shown; [ ] = dose if it differs, or a comment. Rows were chosen to be rich in hits. Some 1.2% of all compounds tested hit in one or more screens of this group. Calls follow the shape of the dose curve; as a rule, active = well fitted curve in the direction sought with a large enough effect; inconclusive = small, poorly fitted or top-dose-only effect, or another doubt; inactive = no such curve, though single readings can be large; an effect the other way counts as inactive or inconclusive. % is scaled to controls: 0 for no effect and ±100 for the full control effect; potency is read from the fitted curve at half-maximal effect.
SMILES,GALK inhibitor,NPSR antagonist,TrxR1 substrate,TrxR1 inh
Cc1cc(S(=O)(=O)N2CCOCC2)ccc1OCC(=O)NCc1ccco1,-1%,/,-4%[57.1 µM],-8%[57.1 µM]
CC(=O)NC1=CC(=O)c2nonc2C1=O,/,/,7.1µM*,?
CCOC(=O)C(=Cc1cc(=O)c(OC)co1)C(=O)OCC,/,?,2%,3.5µM*
OC(C[n+]1c(Cl)ccc2ccccc21)c1ccccc1 (stereo unspecified),/,/,15%,40µM*
O=C1C=C(Nc2ccccc2)C(=O)c2ccccc21,5%,57%,1%[57.1 µM],4%[57.1 µM]
O=C1CC(Sc2nnnn2-c2ccccc2)C(=O)N1c1cccc(Cl)c1 (stereo unspecified),1%,?,-1%,32µM*
COc1ccc(/C=C2\C(=O)ON=C2c2ccccc2)cc1,-6%,/,-7%,14µM*
CCS(=O)(=O)c1c([N+](=O)[O-])ncn1C,1%,7%,3%,0.79µM*
Cc1ccc(/C=C/C(=O)Nc2cccc3ncccc23)o1,1%,-9%[46.1 µM],-4%,10µM*
CCN(CC)C(=O)c1ccc2c(=O)n(Cc3cccc(Br)c3)c(=S)[nH]c2c1,0%,/,-1%,19%
C[C@@H](C(=O)NNC(=O)c1ccc(Cl)cc1)N1C(=O)C2CC=CCC2C1=O (stereo partly specified),/,/,-9%[2.29 µM],-17%[2.29 µM]
CCCCc1cc(=O)oc2cc(C)c3c(C)coc3c12,/,/,13%,32%
Cn1c(=O)n(C)c2cc(NS(=O)(=O)c3ccc(C(C)(C)C)cc3)c(NCc3ccccc3)cc21,/,/,48%,-14%
O=C1c2cccc3c([N+](=O)[O-])ccc(c23)C(=O)N1c1ccccn1,-6%,?,-7%,?
CC[N+]1(C)CCC(O)(/C=C/c2ccccc2)C(C(=O)/C=C/c2ccccc2)C1 (stereo unspecified),/,/,11%[11.4 µM],0.32µM*
N#C/C(=C/c1ccc(N2CCCCC2)cc1)c1cccc(F)c1,0%,-19%,-6%,-17%
O=C(CC(CC(=O)c1ccccc1)C(=O)O)c1ccccc1,4%,0%[46.1 µM],-2%,20%
CCOc1ccc(OCCCCN2CCCC2)cc1,0%,-6%[46.1 µM],-6%,3%
Cc1ccc(/C=C/C(=O)NCCc2ccccc2)o1,-9%,/,5%,14µM*
CCOC(=O)N1C=CC=C[C@@H]2[C@@H](N3C(=O)c4ccccc4C3=O)C(=O)N21,3%,12%,7%,16µM*
Cc1ccc(Nc2c(-c3ccccn3)nc3cc(C)ccn23)cc1,-1%,?,-3%,-4%
COc1ccc(OC)c2c(C)ccnc12,/,/,4%,12%
Cc1cc(C)c(S(=O)(=O)N/N=C/c2ccc([N+](=O)[O-])o2)c(C)c1,1%,/,-4%,13µM*
Cc1cc2ccccc2n1-c1ccc(C(=O)N2CCCCC2)s1,/,/,9%[57.1 µM],18%[57.1 µM]
O=C(On1c(-c2ccccc2)nc2ccccc2c1=O)c1ccco1,-3%,-3%[46.1 µM],9%,5µM*
SMILES,GALK inhibitor,NPSR antagonist,TrxR1 substrate,TrxR1 inh
COc1ccc(C(O)(CCc2ccccc2)CCN2CCCCC2)cc1 (stereo unspecified),-1%,-14%,7%[57.1 µM],8.9µM*
Cc1cccc(C(=O)N2CCc3cc(CNS(=O)(=O)c4ccc(Cl)s4)ccc32)c1,/,/,2%[57.1 µM],17%[57.1 µM]
CSc1ccccc1OCc1cc(C(=O)N(C)Cc2ccc(C)o2)no1,-2%,/,1%,35µM*
CCn1cc(C(=O)NCC2CCCO2)c(=O)c2cc(S(=O)(=O)N3CCC(C)CC3)ccc21 (stereo unspecified),3%,-11%[46.1 µM],-3%,-5%
CC(C)(C)C1C/C(=C/c2ccccn2)C(=O)/C(=C/c2ccccn2)C1 (stereo unspecified),1%,2µM*,0%,35µM*
O=C(NCC(c1ccco1)S(=O)(=O)c1cccs1)c1ccccc1F (stereo unspecified),/,/,4%[57.1 µM],0%[57.1 µM]
Cc1ccc(CS(=O)(=O)c2ncc(Cl)c(C(=O)Nc3ccc(OC(F)F)cc3)n2)cc1,2%,/,0%,28µM*
